Data taken from PubChem BioAssay (NCI).
The panel holds about 79,000 compounds, 15% with a hit somewhere; the sample as a whole holds those more often. Active and inactive are the calls of the source. Cut-off read from the data, not from the text of the source: active = growth inhibition above about 70%; inactive = the rest.

Experiments:
[1] = NCI Yeast Anticancer Drug Screen. Data for the rad52 strain (AID 147);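 note: 0% = growth of vehicle-treated control cultures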; details: S. cerevisiae rad52 mutant growth inhibition, active compounds read high
In short: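 Vehicle-treated cultures served as the reference for growth inhibition of compound-exposed yeast bearing a DNA repair mutation.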

[2] = NCI Yeast Anticancer Drug Screen. Data for the rad50EPP+ strain (AID 151);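 note: 0% = growth of vehicle-treated control cultures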; details: S. cerevisiae rad50 mutant strain, active compounds read high
In short: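 In this screen, rad50EPP+ yeast were exposed to compounds. Growth inhibition was scored against vehicle-treated controls.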

[3] = NCI Yeast Anticancer Drug Screen. Data for the mgt1 strain (AID 153); details: S. cerevisiae mgt1 mutant growth inhibition, active compounds read high
In short: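 mgt1 strain exposed; growth vs vehicle control recorded as inhibition.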

[4] = NCI Yeast Anticancer Drug Screen. Data for the rad50 strain (AID 155);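 note: 0% = growth of vehicle-only cultures of the same strain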; details: S. cerevisiae rad50 strain growth inhibition, active compounds read high
In short: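 Growth of the mutant yeast was measured after compound exposure and referenced to vehicle-treated cultures.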

[5] = NCI Yeast Anticancer Drug Screen. Data for the mec2-1 strain (AID 157); details: S. cerevisiae mec2-1 strain, active compounds read high
In short: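 Vehicle-treated cultures served as reference for growth inhibition of compound-exposed mec2-1 yeast.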

[6] = NCI Yeast Anticancer Drug Screen. Data for the sgs1 mgt1 strain (AID 161);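 note: 0% = growth of cultures given vehicle only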; details: S. cerevisiae sgs1 mgt1 strain, active compounds read high
In short: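 Read-out: growth inhibition vs vehicle controls. Cells: mutant yeast strain deficient in DNA damage repair.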

[7] = NCI Yeast Anticancer Drug Screen. Data for the CLN2oe strain (AID 163);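 note: 0% = growth of vehicle-only control cultures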; details: S. cerevisiae CLN2oe strain, active compounds read high
In short: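 Inhibition relative to vehicle-treated yeast is reported. Cells: strain with genetic alteration in cell-cycle control, grown with compound.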

[8] = NCI Yeast Anticancer Drug Screen. Data for the cln2 rad14 strain (AID 165);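 note: 0% = growth equal to vehicle treated cultures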; details: S. cerevisiae cln2 rad14 strain, active compounds read high
In short: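 Each compound was tested on cln2 rad14 yeast. Inhibition of growth was calculated against vehicle-exposed controls.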

[9] = NCI Yeast Anticancer Drug Screen. Data for the bub3 strain (AID 167); details: S. cerevisiae bub3 mutant strain, active compounds read high
In short: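 Whole-cell yeast assay. The mutant strain was incubated with compounds, and growth inhibition was determined by comparison with vehicle-treated cells.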

[10] = NCI Yeast Anticancer Drug Screen. Data for the wt2 strain (AID 169);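 note: 0% = growth of vehicle-treated yeast cultures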; details: S. cerevisiae wt2 strain growth inhibition, active compounds read high
In short: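 Inhibition of yeast growth was determined after compound treatment, normalised to controls receiving only vehicle.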

[11] = NCI Yeast Anticancer Drug Screen. Data for the sgs1 strain (AID 173);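 note: 0% = growth of vehicle-only control cultures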; details: S. cerevisiae sgs1 mutant, active compounds read high
In short: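 Screen format: yeast with repair or checkpoint alterations, compound exposure, growth read relative to vehicle.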

[12] = NCI Yeast Anticancer Drug Screen. Data for the mlh1 rad18 strain (AID 175); details: S. cerevisiae mlh1 rad18 strain growth inhibition, active compounds read high
In short: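 Vehicle-treated cultures served as the reference for growth inhibition in a yeast strain carrying DNA damage repair alterations exposed to each compound.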

[13] = NCI Yeast Anticancer Drug Screen. Data for the rad18 strain (AID 177); details: S. cerevisiae rad18 mutant growth inhibition, active compounds read high
In short: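 Test articles were incubated with altered yeast defective in DNA damage repair. Results are given as inhibition of growth versus vehicle.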

[14] = NCI Yeast Anticancer Drug Screen. Data for the wt1 strain (AID 149);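 note: 0% = growth of vehicle-treated wt1 cultures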; details: S. cerevisiae wt1 strain (SPY 50644) growth inhibition, active compounds read high
In short: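 Measured: growth of wt1 yeast under compound versus vehicle treatment, reported as inhibition.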

[15] = NCI Yeast Anticancer Drug Screen. Data for the rad14 strain (AID 159);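 note: 0% = growth of vehicle-treated control cultures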; details: S. cerevisiae rad14 strain growth inhibition, active compounds read high
In short: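 Here, inhibition of yeast growth was measured after compound exposure, using a strain with a genetic defect in DNA damage repair and vehicle-treated cultures as the reference.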

[16] = NCI Yeast Anticancer Drug Screen. Data for the mlh1 strain (AID 171);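 note: 0% = growth of vehicle-treated control cultures of the same strain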; details: S. cerevisiae mlh1 strain growth inhibition, active compounds read high
In short: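 Vehicle-normalised growth inhibition of a repair- or checkpoint-altered yeast strain following compound treatment.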

[17] = at 5.0 µM (retest, dose inferred, filed as 0.5)
[18] = at 50.0 µM (retest, dose inferred, filed as 5.0)

Measured: growth inhibition

O=C(COC(=O)c1ccccc1)c1ccc(Br)cc1
inactive: [1]; at 1.2 µM 14% | [1]; at 3.7 µM 20% | [1]; at 11.0 µM 45% | [3]; at 1.2 µM 5% | [3]; at 3.7 µM 13% | [3]; at 11.0 µM 22% | [4]; at 1.2 µM 17% | [4]; at 3.7 µM 23% | [4]; [17] 31% | [4]; at 11.0 µM 68% | [5]; at 1.2 µM 4% | [5]; at 3.7 µM 7% | [5]; [17] 67% | [5]; at 11.0 µM 17% | [6]; [17] 58% | [7]; at 1.2 µM 0% | [7]; at 3.7 µM 13% | [7]; at 11.0 µM 64% | [8]; [17] 12% | [9]; at 1.2 µM 49% | [9]; at 3.7 µM 65% | [9]; [17] 41% | [10]; at 1.2 µM 16% | [10]; at 3.7 µM 63% | [11]; at 1.2 µM -12% | [11]; at 3.7 µM 10% | [12]; [17] 34% | [13]; at 1.2 µM 15% | [13]; at 3.7 µM 17% | [13]; at 11.0 µM 37%
active: [1]; at 33.0 µM 99% | [1]; at 100.0 µM 98% | [2]; at 1.2 µM 75% | [2]; at 3.7 µM 93% | [2]; at 11.0 µM 99% | [2]; at 33.0 µM 99% | [2]; at 100.0 µM 97% | [3]; at 33.0 µM 99% | [3]; at 100.0 µM 98% | [4]; at 33.0 µM 98% | [4]; [18] 99% | [4]; at 50.0 µM 98.8% | [4]; at 100.0 µM 97% | [5]; at 33.0 µM 99% | [5]; [18] 99% | [5]; at 50.0 µM 99.3% | [5]; at 100.0 µM 99% | [6]; [18] 99% | [6]; at 50.0 µM 99.4% | [7]; at 33.0 µM 99% | [7]; at 100.0 µM 97% | [8]; [18] 99% | [8]; at 50.0 µM 98.8% | [9]; at 11.0 µM 100% | [9]; at 33.0 µM 99% | [9]; [18] 99% | [9]; at 50.0 µM 99.7% | [9]; at 100.0 µM 99% | [10]; at 11.0 µM 96% | [10]; at 33.0 µM 100% | [10]; at 100.0 µM 99% | [11]; at 11.0 µM 90% | [11]; at 33.0 µM 99% | [11]; at 100.0 µM 99% | [12]; [18] 99% | [12]; at 50.0 µM 99.2% | [13]; at 33.0 µM 99% | [13]; at 100.0 µM 98%

Nc1nc(N)c2nc(CNc3ccc(C(=O)NC(CCC(=O)O)C(=O)O)cc3F)cnc2n1 (stereo unspecified)
active: [14]; at 100.0 µM 78% | [4]; [18] 86% | [4]; at 100.0 µM 74% | [5]; at 11.0 µM 81% | [5]; at 33.0 µM 93% | [5]; [18] 97% | [5]; at 50.0 µM 86.7% | [5]; at 100.0 µM 94% | [15]; at 100.0 µM 82% | [9]; [18] 82% | [9]; at 100.0 µM 73% | [13]; at 33.0 µM 72% | [13]; at 100.0 µM 80%
inactive: [14]; at 1.2 µM 13% | [14]; at 3.7 µM 12% | [14]; at 11.0 µM 17% | [14]; at 33.0 µM 50% | [2]; at 1.2 µM 23% | [2]; at 3.7 µM 13% | [2]; at 11.0 µM 13% | [2]; at 33.0 µM 15% | [2]; at 100.0 µM 39% | [3]; at 1.2 µM 19% | [3]; at 3.7 µM 16% | [3]; at 11.0 µM 15% | [3]; at 33.0 µM 36% | [3]; at 100.0 µM 63% | [4]; at 1.2 µM 7% | [4]; at 3.7 µM 18% | [4]; [17] 13% | [4]; at 11.0 µM 30% | [4]; at 33.0 µM 55% | [4]; at 50.0 µM 43% | [5]; at 1.2 µM 19% | [5]; at 3.7 µM 26% | [5]; [17] 26% | [15]; at 1.2 µM 0% | [15]; at 3.7 µM -19% | [15]; at 11.0 µM 0% | [15]; at 33.0 µM 54% | [6]; [17] -4% | [6]; [18] 56% | [6]; at 50.0 µM 39.5% | [7]; at 1.2 µM -8% | [7]; at 3.7 µM 13% | [7]; at 11.0 µM 18% | [7]; at 33.0 µM 17% | [7]; at 100.0 µM 46% | [8]; [17] 14% | [8]; [18] -2% | [8]; at 50.0 µM -5.05% | [9]; at 1.2 µM 6% | [9]; at 3.7 µM 6% | [9]; [17] 2% | [9]; at 11.0 µM 6% | [9]; at 33.0 µM 35% | [9]; at 50.0 µM 29.2% | [10]; at 1.2 µM -19% | [10]; at 3.7 µM -11% | [10]; at 11.0 µM -21% | [10]; at 33.0 µM 2% | [10]; at 100.0 µM 48% | [16]; at 1.2 µM 16% | [16]; at 3.7 µM 10% | [16]; at 11.0 µM 8% | [16]; at 33.0 µM 29% | [16]; at 100.0 µM 46% | [11]; at 1.2 µM 24% | [11]; at 3.7 µM 14% | [11]; at 11.0 µM 15% | [11]; at 33.0 µM 41% | [11]; at 100.0 µM 67% | [12]; [17] 18% | [12]; [18] 67% | [12]; at 50.0 µM -2.7% | [13]; at 1.2 µM 20% | [13]; at 3.7 µM 19% | [13]; at 11.0 µM 35%

CCCCOP(=O)(CCCP(=O)(OCCCC)OCCCC)OCCCC
inactive: [1]; at 1.2 µM 0% | [1]; at 3.7 µM 0% | [1]; at 11.0 µM 3% | [1]; at 33.0 µM 4% | [2]; at 1.2 µM -4% | [2]; at 3.7 µM -4% | [2]; at 11.0 µM -3% | [2]; at 33.0 µM -3% | [2]; at 100.0 µM -2% | [3]; at 1.2 µM -3% | [3]; at 3.7 µM -3% | [3]; at 11.0 µM -1% | [3]; at 33.0 µM 10% | [3]; at 100.0 µM 42% | [4]; at 1.2 µM -1% | [4]; at 3.7 µM 1% | [4]; [17] 7% | [4]; at 11.0 µM 1% | [4]; at 33.0 µM 7% | [4]; [18] 66% | [4]; at 50.0 µM 2.05% | [15]; at 1.2 µM 0% | [15]; at 3.7 µM 3% | [15]; at 11.0 µM 9% | [15]; at 33.0 µM 20% | [6]; [17] 12% | [6]; [18] 50%
active: [1]; at 100.0 µM 97% | [4]; at 100.0 µM 97% | [15]; at 100.0 µM 90%
